The experiment concerns VDR:RXRa (NR concentration 270 nM, RXRa partner concentration 90 nM). Kind of experiment: PBM binding z-score (relative to random genomic background probes); higher = stronger binding; sequences stand for … in GC…GCGATTGACAGCGTAGAATGAAGG
The protocol: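 Protein-binding microarray (Agilent 4x180K custom design, double-stranded 60-nt probes: 5' GC cap, 34-nt variable region, 24-nt constant primer region; full probe sequence given). Purified or IVT nuclear receptor:RXRα heterodimers (3:1 NR:RXRα, mostly 270:90 nM) or homodimers were incubated for 1 h in PBS with 2% milk and no ligand, then detected with Alexa488 antibodies. Fluorescence from o1-orientation probes (~5 replicates averaged) was converted to z-scores against 500 random hg19 background probes. Variable regions are seed direct-repeat (DR0–DR5) sites, all their single-nucleotide variants and half-site ablations.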
In the case of CCTACTGGGCCTTTCAGAGGTCATTGATCATATG, the PBM binding z-score was determined as 3.36.
Under GTACCAAGGTGAATAGGTCGTTCATGAGTAGGCG stands 1.06.
TCTTGTAGATCAGCAGCTTAAGAAAGCTGGCCAA registered a PBM binding z-score of -0.232.
Under TCATATAGGTAAATGCTAGGTGAAAGTACGATCT stands 1.15; under TCTAGTTGGTCAAAGATCACACACTCGAAATGCG, 1.29; under GCTAGCAGGCTATTTGGGTCACTCAATGACGGGC, 0.0221.
The same measure for AGAACGGGGGCACGCTGAGTTGATAGCAGAGTAG: 4.23.
The same measure for CGAGACAGGTGAGAAGGTAACTCAGCCTCGATTA: -0.375.
As for TAATATAGGTAAATGCTAGGTGAAAGTCCGATCT, the PBM binding z-score worked out at 0.36.
Under GTACAAAGGTGAATAGGTCGTTGATGAGTAGGCG stands 2.18; under TATACAGGGTCAAAGGCCAGACTACGAATGTCGA, 4.68; under GCTAGCAGGCCATTTGGGTCACACAATGACGGGC, 1.24.
The same measure for CCTACTGGGCCCAGGTCATTGATCAGTCAAAGCA: 1.7.
On to CCGAGTAGGTTATCGGGCATTCAGGCAACGGTGA, for which the PBM binding z-score was -0.386.
Under CCTTCCGGGTCACGAGGTTATAGCACGACGAGCG stands 5.39.
In the case of CCTGCTAGGTCAATGCTCAGCTAAAGCAGCTCGC, the PBM binding z-score was found to be 0.598.
The same measure for AGAACGAGGGCACACTGAGTTGATAGCAGAGTAG: 2.15.
The same measure for TCTTGTAGATCAATAGGGGTTAAGAAAGTGCGCT: 2.64.
Under ATCTCTAGGTAAAGATTGTTCAGTGAATGCAAAT stands 0.327; under GATACAGGTTCAGCTAGAGGCCAGAGTATGGAAA, 2.28.
The sequence TCTTGTAGATCAACAGGTTAAGAAAGCTGGCCAA displayed a PBM binding z-score of 0.855.
The sequence AGTCAAAGTTCAGGATGAGGTAACGTAAAGCACG gave a PBM binding z-score of 2.88.
The same measure for ATCTCTAGGTAAAGCTCAGTGAAAGATCGATAGA: -0.295.
Under CCTAGTTGGTCCAGGTCACACACGCTATAGGTAC stands 2.54; under CCTACTGGGCCAGCAGGTCATTGATATCAACGTT, 1.26; under CCTAGTTGGTCAGGAGTTCACACACCGGATATGA, 3.54.
The same measure for AATCAAAGTTCACTAGGTAACGTAAGATTCAGCT: 3.91; for ATCTCTAGGTAAAGTTCCGTGAAAGATCGATAGA: 0.335.
Sequence CGTACTAGGTCATCCAGGACAGTGAATACATTGA returned a PBM binding z-score of 4.32.
Under ATATGTAGGTTATCGGGCCATTCAGTTTGCGCAT stands 1.14; under TCATATAGGTAAAAGCTAGGTGAAAGTCCGATCT, 0.608; under CCTTACGGGTCACTCCAAGTTATAGCATCGGAGT, 2.82.
As for TCGAGTAGGTTACCAATGGGGCATTCAGCTTTCT, the PBM binding z-score came to 0.0745.
Sequence ATATGTAGGTTATCCGGTCATTCAGTTTGCGCAT returned a PBM binding z-score of 2.65.
The same measure for AGAACGAGGGCAATGTGTTGATAGCACGGGTGGC: 0.824.
The same measure for CATACAGGGTCAGCCAGGCCAGAGTAGGGACGGC: 4.58; for TATACAGGGTGAAAGGCCAGAGTACGAATGTCGA: 0.682.
The same measure for AGACCAAGGTGATCGTGAGGTCGTTGATACTAAC: 3.12.
Regarding TCTTGTAGATCAACACGAGGTTAAGAAAGATCGA, the PBM binding z-score came to 0.895.
Under TTTATTAGTTGATTAGGGCAACCGAAACAGCGGA stands 0.643.

The values are drawn from the supplement of paper PMC6555819.
